PfGluPho inh = PfG6PD enzyme inhibitors, primary screen, biochemical, fluorescence intensity, uHTS; PfGluPho enzyme, NADPH resazurin-diaphorase fluorescence; inhibition, % at 20 µM; 0.78% of 350,000 active;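 active = inhibition reaching at least a set limit at 20 µM in the primary screen, cut at about 59% in these data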
CR mimetic SO = reduction of superoxide in aged yeast, primary screen, HTS. superoxide response (% of plate mean), % at 10 µM. 0.18% of 330,000 active. S. cerevisiae aged cells, superoxide DHE fluorescence; stronger effect = lower value;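 active = superoxide response under a set limit, about three screen SD below normal, cut at about 65% in these data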;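 also: yeast aged for seven days with compound at 30 °C before DHE staining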
A3G deaminase = APOBEC3G DNA deaminase inhibitors, primary screen, biochemical, fluorescence, single-stranded DNA substrate, uHTS; 0.28% of 330,000 active; recombinant A3G, ssDNA deamination FAM/TAMRA fluorescence; DNA dC->dU-editing enzyme APOBEC-3G (Homo sapiens), Q9HC16; inhibition, % at 20 µM;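 active = inhibition of at least 40% at 20 µM, with no more than 30% in the related APOBEC3A deaminase screen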
Target sequence (Q9HC16 whole entry, looked up): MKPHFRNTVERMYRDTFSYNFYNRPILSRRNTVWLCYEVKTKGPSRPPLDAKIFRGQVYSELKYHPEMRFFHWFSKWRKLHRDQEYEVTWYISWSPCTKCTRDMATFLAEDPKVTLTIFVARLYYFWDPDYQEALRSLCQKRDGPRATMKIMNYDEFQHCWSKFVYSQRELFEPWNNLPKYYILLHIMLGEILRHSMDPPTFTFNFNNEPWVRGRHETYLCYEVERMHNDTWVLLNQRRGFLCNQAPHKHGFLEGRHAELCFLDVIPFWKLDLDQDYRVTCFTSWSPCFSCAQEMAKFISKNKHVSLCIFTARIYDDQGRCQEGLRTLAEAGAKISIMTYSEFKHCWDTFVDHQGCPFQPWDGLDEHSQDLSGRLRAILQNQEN
A3A deaminase = APOBEC3A ssDNA deaminase inhibitors, primary screen, selectivity assay for APOBEC3G inhibitor project, biochemical, FAM/TAMRA oligo cleavage fluorescence | recombinant A3A, FAM/TAMRA ssDNA deamination fluorescence | 0.41% of 330,000 active | inhibition, % at 20 µM | DNA dC->dU-editing enzyme APOBEC-3A (Homo sapiens), P31941 | AID 493011, 2011;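 active = at least 40% inhibition at 20 µM here, with at most 30% in a related deaminase screen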
Target sequence (P31941 whole entry, looked up): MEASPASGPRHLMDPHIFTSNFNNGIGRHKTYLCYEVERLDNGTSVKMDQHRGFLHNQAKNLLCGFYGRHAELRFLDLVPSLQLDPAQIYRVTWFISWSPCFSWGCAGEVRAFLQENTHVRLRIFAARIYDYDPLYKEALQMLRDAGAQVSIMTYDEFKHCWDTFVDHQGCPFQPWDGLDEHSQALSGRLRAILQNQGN
PfM18AAP inh = PfM18AAP inhibitors, malaria aminopeptidase, primary screen, biochemical, QFRET, recombinant enzyme; AID 1822, 2009; H-Glu-NHMec fluorogenic cleavage; 1.2% of 290,000 active; M18 aspartyl aminopeptidase (Plasmodium falciparum 3D7); inhibition, % at 7.35 µM;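 active = inhibition above the campaign mean inhibition over all tested compounds plus 3 SD, cut at about 28% in these data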
PfG6PD confirm = PfG6PD inhibitors, hit retest, confirmation, biochemical, fluorescence intensity, single concentration | shares compounds with PfGluPho inh | recombinant PfGluPho, NADPH-diaphorase-resazurin fluorescence | inhibition, % at 20 µM | 34% of 2,400 active;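 active = inhibition of at least 50% at 20 µM in any single replicate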
Diaph ctr 10uM = diaphorase inhibitors and chemical oxidizers, confirmation, counter-screen for P. falciparum G6PD inhibitor project, biochemical, fluorescence intensity, 10 µM NADPH; shares compounds with PfGluPho inh; diaphorase-coupled resazurin reduction, NADPH 10 uM; inhibition, % at 20 µM; 39% of 820 active;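 active = average inhibition reaching 50% or more with the compound at 20 µM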;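 also: resorufin red fluorescence formed as diaphorase reduces resazurin using NADPH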
Diaph ctr 30uM = diaphorase inhibitors and chemical oxidizers, confirmation, counter-screen for P. falciparum G6PD inhibitor project, biochemical, fluorescence intensity, 30 µM NADPH. shares compounds with PfGluPho inh. Diaphorase/resazurin coupled assay, resorufin fluorescence. AID 504863, 2011. 29% of 820 active. inhibition, % at 20 µM;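 active = inhibition averaging 50% or more, tested at 20 µM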
Numbers stand for hits. The list is not random: actives were taken first. Their share in the collection is about 2.4%.

How did NC(=O)CSc1nnc(-c2ccc([N+](=O)[O-])cc2)o1 do in these assays?
PfGluPho inh: inactive; CR mimetic SO: inactive; A3G deaminase: inactive; A3A deaminase: inactive; PfM18AAP inh: inactive

What do the screens show for `COc1ccc(-c2nc3ccccc3[nH]2)cc1`?
PfGluPho inh: 61; CR mimetic SO: inactive; A3G deaminase: inactive; A3A deaminase: inactive; PfM18AAP inh: inactive; PfG6PD confirm: inactive

How did Cc1nnc(SCc2nc3scc(-c4ccccc4)c3c(=O)[nH]2)s1 do in these assays?
PfGluPho inh: 60; CR mimetic SO: inactive; A3G deaminase: inactive; A3A deaminase: inactive; PfM18AAP inh: inactive; PfG6PD confirm: inactive

Results for Cc1nn(C)c(C(=O)N/N=C/c2cccc(Oc3ccccc3)c2)c1Br ?
PfGluPho inh: 145; CR mimetic SO: inactive; A3G deaminase: inactive; A3A deaminase: inactive; PfM18AAP inh: inactive; PfG6PD confirm: 89; Diaph ctr 10uM: 80; Diaph ctr 30uM: 71

Results for Cc1ccc(C)n1-c1ccc(N(C)C)cc1 ?
PfGluPho inh: 63; CR mimetic SO: inactive; A3G deaminase: inactive; A3A deaminase: inactive; PfM18AAP inh: inactive; PfG6PD confirm: inactive

Results for CCc1cccc(CC)c1C(OC(C)=O)c1cccnc1 (stereo unspecified) ?
PfGluPho inh: inactive; CR mimetic SO: inactive; A3G deaminase: inactive; A3A deaminase: inactive

How did O=C1Nc2cc(C(=O)NCCN3CCCCCC3)ccc2S/C1=C/c1ccccc1F do in these assays?
PfGluPho inh: 99; PfG6PD confirm: inactive

What do the screens show for `N#CC1=C2SCN(Cc3ccccc3)CN2C(=O)CC1c1cccs1` (stereo unspecified)?
PfGluPho inh: 71; CR mimetic SO: inactive; A3G deaminase: inactive; A3A deaminase: inactive; PfM18AAP inh: inactive; PfG6PD confirm: inactive

Results for CCOc1ccc(OCC)c(NC(=O)C2CCN(S(=O)(=O)c3cccc4nonc34)CC2)c1 ?
PfGluPho inh: inactive; CR mimetic SO: inactive; A3G deaminase: inactive; A3A deaminase: inactive; PfM18AAP inh: inactive

What do the screens show for `Cc1ccccc1NC1=C/C(=N\S(=O)(=O)c2ccc(C(=O)O)cc2)c2ccccc2C1=O`?
PfGluPho inh: 78; CR mimetic SO: inactive; A3G deaminase: inactive; A3A deaminase: inactive; PfM18AAP inh: inactive; PfG6PD confirm: 61; Diaph ctr 10uM: 59; Diaph ctr 30uM: 52

Results for CCSc1nnc(NC(=O)c2ccc(Br)s2)s1 ?
PfGluPho inh: 102; CR mimetic SO: inactive; A3G deaminase: inactive; A3A deaminase: inactive; PfM18AAP inh: inactive; PfG6PD confirm: 64; Diaph ctr 10uM: 70; Diaph ctr 30uM: 61

What do the screens show for `Nc1ccccc1SC(CC(=O)c1ccccc1)c1cccc([N+](=O)[O-])c1` (stereo unspecified)?
PfGluPho inh: 70.3; PfG6PD confirm: inactive

What do the screens show for `CCN1C(=O)[C@H]2[C@H]3CN=C(SCc4ccc(C)cc4)N3[C@@](C)(C(=O)OC)[C@H]2C1=O`?
PfGluPho inh: inactive; CR mimetic SO: inactive; A3G deaminase: inactive; A3A deaminase: inactive

How did O=C(CCSCCC(=O)NN=Cc1ccccc1)NN=Cc1ccccc1 do in these assays?
PfGluPho inh: 72; PfG6PD confirm: 55; Diaph ctr 10uM: inactive; Diaph ctr 30uM: inactive

How did O=C1CSC(=S)N1c1cccc(O)c1 do in these assays?
PfGluPho inh: inactive; CR mimetic SO: inactive; A3G deaminase: inactive; A3A deaminase: inactive; PfM18AAP inh: inactive

Results for NCCNc1ccc(C(=O)N2c3ccccc3Sc3ccccc32)cc1[N+](=O)[O-] ?
PfGluPho inh: 69; CR mimetic SO: inactive; A3G deaminase: inactive; A3A deaminase: inactive; PfM18AAP inh: inactive; PfG6PD confirm: 92; Diaph ctr 10uM: inactive; Diaph ctr 30uM: inactive

How did CSc1ccc(C(=S)N2CCCCCC2)cc1 do in these assays?
PfGluPho inh: inactive; CR mimetic SO: inactive; A3G deaminase: inactive; A3A deaminase: inactive; PfM18AAP inh: inactive

How did Clc1ccc2nc(-c3ccc4c(c3)OCO4)cn2c1 do in these assays?
PfGluPho inh: 73; CR mimetic SO: inactive; A3G deaminase: inactive; A3A deaminase: inactive; PfM18AAP inh: inactive; PfG6PD confirm: 50; Diaph ctr 10uM: inactive; Diaph ctr 30uM: inactive

Results for Cc1cccnc1NS(=O)(=O)c1ccccc1 ?
PfGluPho inh: inactive

What do the screens show for `CC1CCC(NC(=O)COC(=O)c2ccco2)CC1` (stereo unspecified)?
PfGluPho inh: inactive; CR mimetic SO: inactive; A3G deaminase: inactive; A3A deaminase: inactive

How did Oc1cccc2c(NC(=S)Nc3ccc(OC(F)F)cc3)cccc12 do in these assays?
PfGluPho inh: 62.1; CR mimetic SO: inactive; A3G deaminase: inactive; A3A deaminase: inactive; PfM18AAP inh: inactive; PfG6PD confirm: inactive

Results for Cc1cnc(NC(=O)c2sc3ccccc3c2Cl)s1 ?
PfGluPho inh: inactive; CR mimetic SO: inactive; A3G deaminase: inactive; A3A deaminase: inactive; PfM18AAP inh: inactive

Results for CCC(=O)N1CCc2cc(S(=O)(=O)NCCC(=O)N3CCN(c4ccccc4)CC3)ccc21 ?
PfGluPho inh: inactive; CR mimetic SO: inactive; A3G deaminase: inactive; A3A deaminase: inactive; PfM18AAP inh: inactive

Results for Cc1ccc2c(c1)[nH]c1c(N3CCN(Cc4ccccc4)CC3)ncnc12 ?
PfGluPho inh: 61.2; CR mimetic SO: inactive; A3G deaminase: inactive; A3A deaminase: inactive; PfM18AAP inh: inactive; PfG6PD confirm: inactive

How did CC(/C=N/n1c(-c2ccccc2)n[nH]c1=S)=C\c1ccco1 do in these assays?
PfGluPho inh: inactive; CR mimetic SO: inactive; A3G deaminase: inactive; A3A deaminase: inactive; PfM18AAP inh: inactive

What do the screens show for `C=CS(=O)(=O)c1c2cc(OC)ccc2nc2ccc(OC)cc12`?
PfGluPho inh: 69; PfG6PD confirm: inactive

Results for CCN(C(=O)COC(=O)c1ccccc1Nc1ccccc1)c1c(N)n(Cc2ccccc2)c(=O)[nH]c1=O ?
PfGluPho inh: inactive
